Reference: PubChem BioAssay (NCATS)
Values joined by “and” are separate entries in the source; they are usually repeats but may differ in a detail not shown here. Equal values may be shown once. Inconclusive results are not listed. Active and inactive are the calls of the source. The call rests on the fitted dose curve; in most records, active means well fitted activation curve with a large enough effect; inconclusive means small, poorly fitted or top-dose-only effect; inactive means no such curve, though single readings can be large or run the other way.

These compounds were tested against Cellular tumor antigen p53 (Homo sapiens) (UniProt P04637) (assay: Primary qHTS for small molecule compounds that upregulate eGFP-tagged delta133p53alpha (in N-terminal) cells. (AID 2060322;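 further: cells pre-induced with doxycycline then dosed without doxycycline; series mostly up to about 56 µM; 0% = DMSO vehicle and 100% = reference activator; nearly all actives have a fitted effect of over 75% in size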)). Conditions: NCI-H358 eGFP-delta133p53alpha fluorescence, 24 h; activation: stronger effect = higher value.
Sequence of Cellular tumor antigen p53 (Homo sapiens) (P04637 whole entry, looked up): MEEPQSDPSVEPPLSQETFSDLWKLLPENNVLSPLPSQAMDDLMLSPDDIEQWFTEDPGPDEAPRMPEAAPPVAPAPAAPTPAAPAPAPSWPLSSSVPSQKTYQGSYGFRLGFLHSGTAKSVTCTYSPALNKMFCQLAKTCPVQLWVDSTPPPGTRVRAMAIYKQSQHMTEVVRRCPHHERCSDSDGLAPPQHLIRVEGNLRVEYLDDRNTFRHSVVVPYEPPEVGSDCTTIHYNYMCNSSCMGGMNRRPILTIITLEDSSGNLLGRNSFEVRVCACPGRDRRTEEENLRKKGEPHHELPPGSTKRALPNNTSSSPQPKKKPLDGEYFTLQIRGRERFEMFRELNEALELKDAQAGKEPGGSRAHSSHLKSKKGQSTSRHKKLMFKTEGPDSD
Outline: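 NCI-H358 cells pre-induced 24 h with 10 ng/ml doxycycline for eGFP-delta133p53alpha, plated dox-free and exposed 24 h at 37C to titrated compounds. Fixed, Hoechst-stained; gated GFP peak intensity by laser scanning cytometry, normalized to DMSO (0%) and 57.5 uM 5-azacytidine (100%).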

Row | Compound | activation
1 | CCCCOCCOc1nc(-c2ccc(C(=O)O)c(F)c2)sc1C | 13.4% (inactive)
2 | CCC(=O)O[C@]1(C(=O)CCl)[C@@H](C)C[C@H]2[C@@H]3CCC4=CC(=O)C=C[C@]4(C)[C@@]3(F)[C@@H](O)C[C@@]21C | 6.69% (inactive) and -0.269% (inactive)
3 | N[C@H](CSC(c1ccccc1)(c1ccccc1)c1ccccc1)C(=O)O | -3.21% (inactive)
4 | O=c1cc(-c2ccccc2)oc2cc(O)cc(O)c12 | 3.3% (inactive)
5 | CC[C@@H]1C(=O)N(C)c2cnc(Nc3ccc(C(=O)NC4CCN(C)CC4)cc3OC)nc2N1C1CCCC1 | 7.53% (inactive)
6 | CCOC(=O)O[C@]1(C(=O)OCCl)CC[C@H]2[C@@H]3CCC4=CC(=O)C=C[C@]4(C)[C@H]3[C@@H](O)C[C@@]21C | -7.34% (inactive)
7 | CCOc1cc(N)c(Cl)cc1C(=O)NCC1CN(Cc2ccc(F)cc2)CCO1 (stereo not drawn) | -2.82% (inactive) and 4.36% (inactive)
8 | CC(=O)O[C@]1(C(C)=O)CC[C@H]2[C@@H]3C=C(C)C4=CC(=O)CC[C@]4(C)[C@H]3CC[C@@]21C | -26.8% (inactive)
9 | Cc1ccc(NC(=O)c2cccc(N(C)C)c2)cc1NC(=O)c1ccc(O)cc1 | -4.71% (inactive)
10 | COC(=O)C[C@](O)(CCCC(C)(C)O)C(=O)O[C@@H]1C(OC)=C[C@]23CCCN2CCc2cc4c(cc2[C@H]13)OCO4 | -1.17% (inactive)
11 | COc1ccc(C[C@@H](C)[C@@H](C)Cc2ccc(OC)c(OC)c2)cc1OC | 11.5% (inactive)
12 | CC(COc1ccccc1)N(CCCl)Cc1ccccc1 (stereo not drawn) | -9.21% (inactive) and 7.69% (inactive)
13 | CCCCC(=O)O[C@]1(C(=O)CO)[C@@H](C)C[C@H]2[C@@H]3CCC4=CC(=O)C=C[C@]4(C)[C@@]3(F)[C@@H](O)C[C@@]21C | 8.12% (inactive)
14 | CCN(c1ccccc1)c1cc(NC)[n+](C)c(C)n1 | 3.67% (inactive)
15 | NCc1c[nH]c(=S)n1[C@H]1CCc2c(F)cc(F)cc2C1 | -19.4% (inactive)
16 | COc1ccc(C(=O)CC(=O)c2ccc(C(C)(C)C)cc2)cc1 | -17.5% (inactive) and -8.43% (inactive)
17 | COc1ccccc1C(=O)Nc1cc2c(cc1N1CCCCC1)n(C)c(=O)n2C | -12.3% (inactive)
18 | CC[C@@H](C)[C@H](NC(=O)[C@H](CC1CCCCC1)NC(=O)c1ccno1)C(=O)N1CCC2(CCc3ccccc32)CC1 | 0.928% (inactive) and 1.43% (inactive)
19 | N=C(N)c1ccc2cc(OC(=O)c3ccc(N=C(N)N)cc3)ccc2c1 | -10.5% (inactive)
20 | O=c1ncn2nc(Sc3ccc(F)cc3F)ccc2c1-c1c(Cl)cccc1Cl | 2.34% (inactive)
21 | CCCCCCCN(CC)CCCC(O)c1ccc(NS(C)(=O)=O)cc1 (stereo not drawn) | 5.18% (inactive)
22 | CCOC(=O)c1c(C)n(C)c2ccc(O)cc12 | 6.69% (inactive) and -7.58% (inactive)
23 | CCN(CC)CCOc1ccc(Cc2ccccc2)cc1 | -6.69% (inactive) and 6.46% (inactive)
24 | C[C@]12CC[C@@H]3c4ccc(O)cc4C[C@@H](CCCCCCCCCS(=O)CCCC(F)(F)C(F)(F)F)[C@H]3[C@H]1CC[C@H]2O (stereo partly drawn) | -2.43% (inactive)
25 | CN(C)c1ccc2cc(C(=O)N[C@@H](CCCN=C(N)CCl)C(=O)NCc3ccccc3)ccc2c1 | 2.27% (inactive)
26 | CCCCCCNC(=O)n1cc(F)c(=O)[nH]c1=O | -29.9% (inactive) and -7.59% (inactive)
27 | Cc1nnc(NS(=O)(=O)c2ccc(N)cc2)s1 | -14.2% (inactive) and -3.76% (inactive)
28 | O=C(/C=C/N1C[C@H]2C[C@@H]1CN2c1ccccn1)c1ccccc1O | 21.2% (inactive)
